Pf growth 96h – Primary qHTS for delayed death inhibitors of the malarial parasite plastid, 96 hour incubation | AID 504834, 2011 | Potency, µM (series often up to 28.7 µM), for the others: top-dose activity change, negative = inhibition, most hits filed as inhibitors | 6.9% of 320,000 active | P. falciparum luciferase reporter growth, 96 h; note: potency is the fitted concentration of half-maximal effect; % is set by controls: 0 for no effect and ±100 for the full control effect
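Luminescence readout: decreased luciferase signal marks inhibited growth of reporter-expressing P. falciparum in infected red cells (2% hematocrit, 0.05% parasitemia final), exposed to compound two generations (96 h, 37 C, 5% CO2).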
Pf growth 48h – Primary qHTS for delayed death inhibitors of the malarial parasite plastid, 48 hour incubation; P. falciparum luciferase growth in erythrocytes, 48 h; Potency, µM (doses to about 28.7 µM), for the others: at the top dose activity change, negative = inhibition, actives largely listed as inhibitors; 5.9% of 310,000 active; AID 504832, 2011; note: potency is the fitted concentration of half-maximal effect; % is set by controls: 0 for no effect and ±100 for the full control effect
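Firefly luciferase activity from engineered P. falciparum reports growth; inhibitors lower the luminescent signal. Cultures contained 2% hematocrit erythrocytes at 0.1% final parasitemia.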
Shiga inhibitor – A qHTS for Small Molecule Inhibitors of Shiga Toxin; Vero cells, Shiga toxin protein synthesis inhibition reporter; inhibition, % at 38.7 µM; 9.2% of 290,000 active; AID 2315, 2010; in the data active = inhibition mostly above about 28%, no sharp cut-off; inactive = mostly below about 43%; note: 0% is about no effect
Cycloheximide cs – Cycloheximide Counterscreen for Small Molecule Inhibitors of Shiga Toxin; cell reporter, cycloheximide protein synthesis inhibition counterscreen; max response, %; 12% of 300,000 active; in the data active = max response mostly above about 13%, no sharp cut-off; inactive = mostly below about 14%; note: read at 38.3 µM for the half of the compounds with a filed dose; 0% is about no effect
Starred values were filed as active, the others as inactive; ? = inconclusive; . = no result shown; [ ] = another dose, or the depositor's remark. A selection: hits, their analogues and other compounds. The true share with any hit is near 21%. Unless noted, calls come from the whole dose curve; as a rule, active = well fitted inhibition curve with a large enough effect; inconclusive = small, poorly fitted or top-dose-only effect, or another doubt; inactive = no such curve, though single readings can be large or run the other way.

SMILES	Pf growth 96h	Pf growth 48h	Shiga inhibitor	Cycloheximide cs
CC(C)C(C(=O)NCC1CCCO1)N(CC1CCCO1)C(=O)CNS(=O)(=O)c1ccccc1 (stereo not given)	-2.7%	-2.2%	25.5	-1.2
O=C(Nc1ccc2c(c1)OCO2)C1COc2ccccc2O1 (stereo not given)	-21.4%	78.6%	107.3*	35.8*
COc1ccccc1N(CC(O)Cn1ccnc1C)S(=O)(=O)c1ccc(C)cc1 (stereo not given)	?	-7.9%	-2.3	-0.8
COc1ccc(-c2nnc(NC(=O)c3c(OC)cccc3OC)s2)cc1	132.6%	-0.4%	33.4	0.8
O=C(Nc1cccc(C(F)(F)F)c1)c1ccccc1NC(=O)C1CCCCC1	0.0%	?	-11.5	-2.6
C(C#CCCCCCCCCC[n+]1ccccc1)#CCCCCCCCCC[n+]1ccccc1	0.0928µM*	0.294µM*	-8.7	-3.2
COc1ccc(C(C(=O)NC2CCCC2)N(C(=O)c2csnn2)C2CCCC2)cc1 (stereo not given)	?	-17.7%	2.9	-4.8
O=C(CCS(=O)(=O)c1ccccc1)Nc1ccc(-c2nc3ccccc3s2)cc1	0.0%	81.2%	69.0	33.5*
COC(=O)C1=C[C@@H](C(=O)OC)C2C3=C(C(=O)[C@]2(C)NC(=O)c2ccccc2)[C@H](C)n2c(=O)n(-c4ccccc4)c(=O)n2[C@@H]3C1 (stereo not given in full)	.	.	-3.5	-1.4
NC(=O)C1CCN(C(=O)c2cccc(S(=O)(=O)N3CCCC3)c2)CC1	38.1%	28.1%	.	.
COc1ccc2o/c(=N/NC(=O)c3cccs3)c(C(N)=O)cc2c1	?	94.0%	70.9*	35.6*
CC(C)(CO)Nc1nc(Cl)nc(NC2CCCCC2)n1	-4.0%	16.1%	27.3	20.3*
Cc1cc(C)n2nc(CC(=O)NCc3ccccc3Cl)nc2n1	3.29µM*	7.0%	40.1	6.2
Oc1ccc(/C=N\Nc2nncc(-c3ccccc3)n2)cc1	2.33µM*	?	50.6*	23.1*
CC1=C(C(=O)Nc2ccccc2C(=O)NC2CCC(C)CC2)SCCO1 (stereo not given)	?	-16.7%	25.5	16.0*
COc1ccc2oc(=Nc3ccc(C(=O)O)cc3)c(C(=O)NCc3ccco3)cc2c1	?	266.4%	23.0	7.4
O=C1N=c2ccccc2=C1c1sc(NS(=O)(=O)Cc2ccccc2)nc1O	-16.2%	9.3%	-2.0	-4.0
CC(C)C[C@H](NC(=O)[C@@H]1Cc2c([nH]c3ccccc23)C2c3ccccc3C(=O)N21)C(=O)NCC1CCCO1 (stereo not given in full)	9.28µM*	?	-7.3	-3.3
O=C(NCCCN1CCOCC1)c1sc2ccccc2c1Cl	-4.5%	28.8%	46.5*	39.5*
Cc1ccc(/C=N/NC(=O)c2ccncc2)o1	83.9%	23.7%	15.3	2.9
CC(/C=C/c1ccccc1)=N\NC(=O)c1ccc(Br)cc1	1.4%	?	16.0	-3.7
O=C1CC(c2ccccc2)CC(O)=C1C=Nc1ccccc1 (stereo not given)	23.9%	-15.9%	92.3*	30.3*
CCOC(=O)c1c(NC(=O)C(C)Sc2cccc[n+]2[O-])sc2c1CCN(Cc1ccccc1)C2 (stereo not given)	5.22µM*	9.28µM*	-13.7	-4.7
CCCc1cc(=O)oc2cc(C)cc(OCC(=O)NCc3ccncc3)c12	8.28µM*	9.28µM*	-12.4	-2.5
Cc1c(C(c2ccc(O)cc2)c2c(O)c3ccccc3oc2=O)c(=O)n(-c2ccccc2)n1C (stereo not given)	33.0%	9.4%	15.2	-4.0
SMILES	Pf growth 96h	Pf growth 48h	Shiga inhibitor	Cycloheximide cs
CCn1c(SCC(=O)Nc2ccc3c(c2)OCO3)nc2c(c1=O)SC(C)C2 (stereo not given)	?	?	9.0	5.7
COc1cccc2c1C(=O)c1c(O)c3c(c(O)c1C2=O)C[C@@](O)(C(=O)CO)C[C@@H]3OC1CC(N)C(O)C(C)O1 (stereo not given in full)	0.0675µM*	0.426µM*	.	.
CC(OC(=O)CCN=C1NS(=O)(=O)c2ccccc21)C(=O)N(C)C1CCCCC1 (stereo not given)	-3.6%	?	.	.
COc1cccc(-c2csc(NC(C)=O)n2)c1	15.6%	44.4%	87.3*	47.1*
CNC(=O)C1(C(F)(F)F)CC(CCCO)CCCO1 (stereo not given)	.	.	-7.5	6.1
CCCCNC(=O)C1Cc2cc(S(=O)(=O)N3CCCC3)ccc2N1C(C)=O (stereo not given)	?	13.0%	-6.4	-9.3
O=C1CCC(C(=O)Nc2ccc(Cl)cc2)N1 (stereo not given)	5.22µM*	2.1%	-22.4	-1.0
CC(CN1CCN(c2ccccc2)CC1)c1ccccc1 (stereo not given)	87.7%	39.8%	21.5	7.1
CCOC(=O)c1ccc(NS(=O)(=O)c2c(C)nc3sccn3c2=O)cc1	10.4µM*	30.8%	1.1	1.6
COC(=O)C1(C)NC(c2ccc(O)cc2)C2C(=O)N(c3ccc(C)cc3)C(=O)C21 (stereo not given)	4.65µM*	30.3%	8.9	-1.3
CS(=O)(=O)c1ccc(Cl)c(NC(=O)C2CCCN(C(=O)c3ccc(Cl)cc3)C2)c1 (stereo not given)	-28.0%	?	.	.
O=C(c1ccc(N2CCCCC2)c([N+](=O)[O-])c1)N1CCN(S(=O)(=O)c2ccccc2)CC1	?	11.7µM*	.	.
COc1ccc(/C=C/C(=O)Nc2ccccc2C(=O)NCC(c2ccc(OC)cc2)N(C)C)cc1 (stereo not given)	?	?	39.5*	10.0
CCOC(=O)c1cnc2ccc(OCC)cc2c1NCCN1CCOCC1	?	?	-4.4	-0.9
C=CCSc1nc(C)c2cc(C)cc(C)c2n1	.	5.1%	-9.0	-2.6
O=C(COc1ncnc2sccc12)N1CCN(C(=O)c2ccco2)CC1	0.8%	12.9%	-11.8	-3.2
Cc1ccc(C(=O)NCc2ccccn2)cc1Cl	22.7%	-14.8%	36.0*	25.2*
CC(=O)N1N=C(c2ccc(C)cc2)OC1c1ccc(Br)cc1 (stereo not given)	-12.7%	72.6%	29.8	17.4*
COC(=O)c1cc2c(ccn2-c2ccc(F)cc2)n1Cc1cccc(OC)c1	?	?	-13.0	-3.3
O=C(CC1SC(N2CCCC2)=NC1=O)Nc1ccc(C(=O)NCCOc2ccccc2F)cc1 (stereo not given)	?	6.3%	.	.
CCc1cc(-c2[nH]ncc2-c2ccc([N+](=O)[O-])cc2)c(O)cc1OC	-28.6%	4.65µM*	-5.1	-2.3
CCOC(=O)C1(CCc2ccccc2)CCN(C(=O)c2occc2C)CC1	-2.1%	?	20.8	9.3
CSc1ccccc1OCc1cc(C(=O)NC(C)Cn2cncn2)no1 (stereo not given)	9.6%	-0.2%	18.2	13.4*
CCC(CC)NCc1ccc2c(c1)c1ccccc1n2CC	?	?	-30.3	-4.1
CCN1CCCC1CN(Cc1cc2c(C)cc(C)cc2[nH]c1=O)C(=O)NC1CCCCC1 (stereo not given)	.	9.28µM*	-2.5	-5.9
CS(=O)(=O)c1ccc2nc(NC(NC(=O)c3ccco3)(C(F)(F)F)C(F)(F)F)sc2c1	15.7%	-5.5%	-16.1	-5.8
O=C(Nc1ccccc1C(F)(F)F)C1CCN(C(=O)c2cccs2)CC1	28.2%	22.0%	1.1	-2.8
CCCCN(C)C(=O)C1CCC(CNS(=O)(=O)c2ccc3c(c2)CC(C)N3C(C)=O)CC1 (stereo not given)	?	?	-1.6	-0.9
COc1ccc(CCNc2ccc(C(CC(N)=O)NC(=O)c3cc(C)cc(C)c3)cc2[N+](=O)[O-])cc1 (stereo not given)	-15.4%	-18.9%	-1.7	-2.0
